Assay results published in article PMC5540273 (PLoS ONE, 2017).

tested on: BMPR2; details: concentration: 1 μM, replicates: in singlicate; n = 1
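Also: KINOMEscan kinase panel screen.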

| Structure (SMILES) | %Inh |
| --- | --- |
| CN1CCC(n2cnc(-c3ccc(F)cc3)c2-c2ccnc(NC3CCNCC3)n2)CC1 [SB-229482] | 1% |
| COc1ccc(NC(=O)c2ccc(-c3cc(-c4nnc(C)o4)ccc3C)cc2)cc1 [GW595885] | 0% |
| Cl.c1ccc(Cn2ccc3cc(Nc4ncnc5ccccc45)ccc32)cc1 [GW275568] | 13% |
| Nc1nccc2scc(-c3ccc4c(c3)CCN4C(=O)Cc3cc(F)ccc3F)c12 [GSK2587663] | 0% |
| C[C@@H]1CCN(C(=O)CO)C[C@@H]1N(C)c1ncnc2[nH]ccc12 | 0% |
| FC(F)(F)c1cc(Nc2nccc(-c3c(-c4ccc(Cl)cc4)nn4ncccc34)n2)ccc1Cl [GW829351] | 4% |
| O=C(Nc1ccccc1)Nc1ccc(Oc2ccc3nccn3n2)cc1 | 0% |
| Clc1ccc(-c2cc(-c3c[nH]nc3-c3ccccn3)ccn2)cc1 [GW681251] | 0% |
| CCCc1ccc(S(=O)(=O)NC2CCN(c3ccnc(Nc4ccc(OC)cc4)n3)C2)cc1 (stereo not drawn) [GSK1379737] | 8% |
| O=C(Nc1n[nH]c2nc(-c3ccco3)c(Br)cc12)c1ccc(CN2CCCC2)cc1.O=C(O)[C@H](O)[C@@H](O)C(=O)O [SB-742352] | 0% |
| CCC(CC)(CC)n1cnc2c(N)ncnc21 [SKF-97620] | 53% |
| Clc1cc(Nc2ncnc3cc[nH]c23)ccc1OCc1ccccn1 | 17% |
| CCn1c(-c2ccncc2)nc2cnccc21 [SB-735216] | 24% |
| Cl.Cl.c1ccc(-c2cc3ccncc3cc2OC2CCNCC2)cc1 [GSK1122999] | 0% |
| O=c1cc(N2CCOCC2)nc2n(Cc3cccc(Cl)c3)ccn12 [GSK2296823] | 0% |
| COc1ccc(Nc2nccc(N3CCC(NC(=O)c4cccc(NC(C)=O)c4)C3)n2)cc1 (stereo not drawn) [GSK1379732] | 9% |
| Cc1ccc(O)cc1Nc1cc(C(F)(F)F)nc2ccc(-c3ccncc3)cc12 [GW630823] | 0% |
| O=C(NCCCN1CCCC1=O)c1cnc(NCc2cc(Cl)ccc2Cl)nc1NC1CCNCC1 | 0% |
| COc1cc2ncnc(Nc3ccc(OCc4ccccc4Br)c(Cl)c3)c2cc1OC.Cl [GI261590] | 15% |
| Cc1cccc(-c2nc(Nc3ccc4[nH]nnc4c3)c3ccccc3n2)n1 [GW867587] | 8% |
| CC(=O)Nc1n[nH]c2ncc(-c3ccccc3)cc12 [SB-548492] | 47% |
| COC(=O)c1c(-c2ccccc2)c2cc(Cl)ccc2c(=O)n1Cc1ccc(S(C)(=O)=O)cc1 | 0% |

tested on: BMX; details: concentration: 1 μM, replicates: in singlicate; n = 1

| Structure (SMILES) | %Inh |
| --- | --- |
| Cc1ccc(NC(=O)c2cccc(C#N)c2)cc1-c1ccc(C(=O)Nc2ccncc2)cc1 [GSK1398463] | 26% |
| CS(=O)(=O)CCNCc1ccc(-c2ccc3ncnc(Nc4ccc(OCc5ccccc5)c(Cl)c4)c3c2)o1.Cl [GW574783] | 19% |
| Fc1ccc(-c2ncn(CCCNCc3ccccc3)c2-c2ccncc2)cc1 | 7% |
| CCc1nc(-c2cccc(C)c2)c(-c2ccnc(NC(=O)c3ccccc3)c2)s1 | 0% |
| c1ccc(-c2ccc3c(-c4ccnc(Nc5ccc6c(c5)OCCO6)n4)cnn3n2)cc1 [GW818941] | 8% |
| CSc1ccc(NC2=C(c3ccccc3Cl)C(=O)NC2=O)cc1 [SB-342411] | 34% |
| FC(F)(F)c1ccc(-c2cc(-c3c[nH]nc3-c3ccccn3)ccn2)cc1 [GW599550] | 19% |
| COc1ccc(NC(=O)Nc2ccc(C)c(-c3ccc(C(=O)Nc4ccncc4)cc3)c2)cc1 [GSK1398475] | 14% |
| Fc1ccc(Nc2nccc(-c3c(-c4ccc(Cl)cc4)nn4ncccc34)n2)cc1F [GW829058] | 5% |
| Cn1cc(-c2ccc3c(c2)CCN3C(=O)Cc2cccc(C(F)(F)F)c2)c2c(N)ncnc21 [GSK2606414] | 2% |
| O=C(CCO)NCCn1ccc2ncnc(Nc3ccc(Oc4cccc(C(F)(F)F)c4)c(Cl)c3)c21 | 0% |
| CNc1nccc(-c2c(-c3ccc(F)cc3)ncn2CCCN2CCOCC2)n1 [SB-222516] | 3% |
| COC(=O)c1cccc(NC(=O)NCCNc2ccnc(Nc3ccc(F)cc3)n2)c1 [GSK1379883] | 21% |
| CN1CCC(n2cnc(-c3ccc(F)cc3)c2-c2ccnc(NC3CCNCC3)n2)CC1 [SB-229482] | 0% |
| COc1ccc(NC(=O)c2ccc(-c3cc(-c4nnc(C)o4)ccc3C)cc2)cc1 [GW595885] | 10% |
| Cl.c1ccc(Cn2ccc3cc(Nc4ncnc5ccccc45)ccc32)cc1 [GW275568] | 18% |
| Nc1nccc2scc(-c3ccc4c(c3)CCN4C(=O)Cc3cc(F)ccc3F)c12 [GSK2587663] | 23% |
| C[C@@H]1CCN(C(=O)CO)C[C@@H]1N(C)c1ncnc2[nH]ccc12 | 0% |

| Structure (SMILES) | %Inh |
| --- | --- |
| FC(F)(F)c1cc(Nc2nccc(-c3c(-c4ccc(Cl)cc4)nn4ncccc34)n2)ccc1Cl [GW829351] | 0% |
| O=C(Nc1ccccc1)Nc1ccc(Oc2ccc3nccn3n2)cc1 | 8% |
| Clc1ccc(-c2cc(-c3c[nH]nc3-c3ccccn3)ccn2)cc1 [GW681251] | 10% |
| CCCc1ccc(S(=O)(=O)NC2CCN(c3ccnc(Nc4ccc(OC)cc4)n3)C2)cc1 (stereo not drawn) [GSK1379737] | 0% |
| O=C(Nc1n[nH]c2nc(-c3ccco3)c(Br)cc12)c1ccc(CN2CCCC2)cc1.O=C(O)[C@H](O)[C@@H](O)C(=O)O [SB-742352] | 8% |
| CCC(CC)(CC)n1cnc2c(N)ncnc21 [SKF-97620] | 0% |
| Clc1cc(Nc2ncnc3cc[nH]c23)ccc1OCc1ccccn1 | 20% |
| CCn1c(-c2ccncc2)nc2cnccc21 [SB-735216] | 17% |
| Cl.Cl.c1ccc(-c2cc3ccncc3cc2OC2CCNCC2)cc1 [GSK1122999] | 17% |
| O=c1cc(N2CCOCC2)nc2n(Cc3cccc(Cl)c3)ccn12 [GSK2296823] | 20% |
| COc1ccc(Nc2nccc(N3CCC(NC(=O)c4cccc(NC(C)=O)c4)C3)n2)cc1 (stereo not drawn) [GSK1379732] | 16% |
| Cc1ccc(O)cc1Nc1cc(C(F)(F)F)nc2ccc(-c3ccncc3)cc12 [GW630823] | 17% |
| O=C(NCCCN1CCCC1=O)c1cnc(NCc2cc(Cl)ccc2Cl)nc1NC1CCNCC1 | 0% |
| COc1cc2ncnc(Nc3ccc(OCc4ccccc4Br)c(Cl)c3)c2cc1OC.Cl [GI261590] | 4% |
| Cc1cccc(-c2nc(Nc3ccc4[nH]nnc4c3)c3ccccc3n2)n1 [GW867587] | 0% |
| CC(=O)Nc1n[nH]c2ncc(-c3ccccc3)cc12 [SB-548492] | 13% |
| COC(=O)c1c(-c2ccccc2)c2cc(Cl)ccc2c(=O)n1Cc1ccc(S(C)(=O)=O)cc1 | 17% |
